From PubChem BioAssay
The source made the active and inactive calls.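 How the source made its calls, unless noted: active means inhibition at or above 50% at 10 µM; inactive means inhibition below 50%.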

What was measured:
[1] = inhibitors of TNFa-induced NFkB p65 translocation, primary screen, imaging, HUVEC, MLSMR starter and 10KST1 sets (AID 438;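 active means inhibition above 20% together with a positive visual image hit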;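 further: compound added about 3h40 before a 20 min TNFalpha stimulation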;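 on inhibition: signal is the nuclear over cytoplasmic p65 intensity ratio per well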); conditions: HUVEC TNFa-induced p65 nuclear translocation; cell count: measured here: nuclei count (cytotoxicity indicator), at 2.08 µM; inhibition: at 2 µM, stronger effect = higher value, 0% TNFa-plus-vehicle, 100% no-TNFa wells
[2] = reduction of polyQ htt aggregates in cells – imaging, exon1htt(103Q)mCFP cells, high-content imaging, primary screen (AID 483;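 active means visual image review flags a hit and inhibition of aggregation exceeds 20%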;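 further: compound exposure lasted 3 days before fixation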;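 on nuclei count: percent of the per-plate median nuclei count of sample wells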); conditions: exon1htt(103Q)mCFP cell line, aggregate imaging, at 2 µM; inhibition of aggregation: stronger effect = higher value; nuclei count: measured here: cell count, toxicity
[3] = endothelial E-selectin expression blockers – imaging, HUVEC, immunofluorescence, MLSMR starter and 10KST1 sets, primary screen (AID 487;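 active means visually confirmed hit in the image check and inhibition above 20%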;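 on inhibition: signal is fraction of cell area covered by stained E-selectin grains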;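 on nuclei count: 100% = median nuclei count of all wells on the same plate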); conditions: HUVEC TNFalpha-induced E-selectin immunofluorescence imaging, at 2 µM; inhibition: stronger effect = higher value; nuclei count: measured here: cell number, toxicity
[4] = target: Voltage-gated potassium channel subunit beta-2 (Rattus norvegicus) (UniProt P62483); assay: inhibitors of rat Kvbeta2 reductase activity – biochemical, NADPH fluorescence, primary screen (AID 622;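 active means fluorescence slope higher than the sample average by over 3 SD, cut at about -0.22 in these data, passing the limit was not always enough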;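 further: slope of raw intensity against log time taken from 70 to 1610 s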); conditions: recombinant KvBeta, 4-cyanobenzaldehyde reduction, at 10 µM, stronger effect = higher value
[5] = target: Voltage-gated potassium channel subunit beta-2 (Rattus norvegicus) (UniProt P62483); assay: enhancers of rat Kvbeta2 NADPH turnover – biochemical, NADPH fluorescence, primary screen (AID 623;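 active means NADPH fluorescence slope more negative than the mean of all samples by about 3 SD, 99.7% confidence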;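 further: fluorescence intensity change per second fitted from 20 to 320 s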); conditions: Recombinant KvBeta, NADPH fluorescence decrease slope, 10 min; at 10 µM; stronger effect = lower value
[6] = target: Alpha-2C adrenergic receptor (Homo sapiens) (UniProt P18825); assay: compounds altering alpha2C-coupled GIRK flux – cell-based, HEK293 alpha2C/GIRK1/2, thallium flux, primary screen (AID 624;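 active means fluorescence slope after compound addition differing from the mean of all screened samples at 99.7% confidence, in either direction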;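 further: slope of fluorescence ratio to pre-addition baseline per second over 15 to 24 s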); conditions: thallium flux BTC fluorescence, at 10 µM, actives lie on both sides
[7] = blockers of RIG-like receptor reporter activation – cell-based, Sendai virus stimulus, luciferase, 10K MLSCN set, TLR/RLR signaling modifier project, primary screen (AID 602276); conditions: HEK293 RL24 IRF3 luciferase reporter, at 10 µM, stronger effect = higher value;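 further: firefly luciferase from ISG56 promoter only with Renilla not read in this screen; 0% = Sendai virus plus DMSO and 100% = medium plus DMSO without virus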
[8] = TLR3 IRF3 reporter activation blockers – cell-based, poly I:C stimulus, luciferase, 10K MLSCN set, primary screen (AID 602277;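 active means inhibition of the reporter signal at or above 50%; inactive means inhibition below 50%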); conditions: HEK293-TLR3 RL24 IRF3 luciferase reporter, at 10 µM, stronger effect = higher value

Chain of Alpha-2C adrenergic receptor (Homo sapiens) (P18825 whole entry, looked up): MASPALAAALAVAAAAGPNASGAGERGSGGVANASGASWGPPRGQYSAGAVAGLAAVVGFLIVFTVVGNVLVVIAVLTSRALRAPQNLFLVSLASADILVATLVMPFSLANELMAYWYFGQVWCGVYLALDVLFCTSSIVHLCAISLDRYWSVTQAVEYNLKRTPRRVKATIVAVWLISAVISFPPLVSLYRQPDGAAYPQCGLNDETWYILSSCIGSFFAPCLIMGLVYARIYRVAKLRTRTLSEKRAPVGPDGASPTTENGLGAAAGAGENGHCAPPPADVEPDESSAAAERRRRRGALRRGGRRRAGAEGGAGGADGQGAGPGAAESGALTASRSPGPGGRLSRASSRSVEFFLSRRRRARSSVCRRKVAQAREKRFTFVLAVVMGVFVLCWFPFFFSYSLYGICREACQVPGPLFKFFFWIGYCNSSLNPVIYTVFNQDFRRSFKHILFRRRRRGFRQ
Chain of Voltage-gated potassium channel subunit beta-2 (Rattus norvegicus) (P62483 whole entry, looked up): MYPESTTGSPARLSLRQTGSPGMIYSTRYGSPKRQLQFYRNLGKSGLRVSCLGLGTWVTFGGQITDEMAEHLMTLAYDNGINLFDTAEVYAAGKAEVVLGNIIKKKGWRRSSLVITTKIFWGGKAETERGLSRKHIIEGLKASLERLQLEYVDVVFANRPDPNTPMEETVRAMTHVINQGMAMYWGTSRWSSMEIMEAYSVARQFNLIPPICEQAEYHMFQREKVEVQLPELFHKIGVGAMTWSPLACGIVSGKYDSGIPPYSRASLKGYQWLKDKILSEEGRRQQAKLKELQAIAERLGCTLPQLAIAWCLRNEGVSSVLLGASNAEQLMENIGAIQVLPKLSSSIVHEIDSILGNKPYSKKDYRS

| Structure (SMILES) | cell count [1] | inhibition [1] | inhibition of aggregation [2] | nuclei count [2] [%] | inhibition [3] | nuclei count [3] [%] | fluorescence slope [4] | NADPH fluorescence slope [5] | slope [6] | inhibition [7] | inhibition [8] |
| --- | --- | --- | --- | --- | --- | --- | --- | --- | --- | --- | --- |
| CC1CCCCC1NC(=O)c1nn(C)c(=O)c2ccccc12 (stereo not drawn) | 361 | 0.7% (inactive) | 0.4% (inactive) | 105 | 13.7% (inactive) | 88.6 | -0.621 (inactive) | 1.8e-06 (inactive) | 0.00592 (inactive) | -1.74% (inactive) | 2.78% (inactive) |
| CCN(CCCNC(=O)CC1Oc2ccc(C)cc2NC1=O)Cc1ccccc1 (stereo not drawn) | 548 | 5.1% (inactive) | 30.8% (inactive) | 102 | -42.9% (inactive) | 128 | -0.495 (inactive) | -4.4e-05 (inactive) | 0.00631 (inactive) | -5.16% (inactive) | 30.7% (inactive) |
| CN1CCN(Cc2nc3c(c(=O)[nH]c(=O)n3C)n2CCc2ccccc2)CC1 | 632 | 7.4% (inactive) | 6.7% (inactive) | 99.2 | -34.7% (inactive) | 119 | -0.436 (inactive) | -1.6e-05 (inactive) | 0.00646 (inactive) | 3.33% (inactive) | 39.3% (inactive) |
| COc1ccc(N2C(=O)C(Cl)=C(N3CCCC3)C2=O)cc1 | 446 | 10.1% (inactive) | -0.8% (inactive) | 101 | 25.6% (inactive) | 100 | -0.29 (inactive) | -4.2e-05 (inactive) | 0.00536 (inactive) | -5.83% (inactive) | -8.61% (inactive) |
| O=C(CCS(=O)(=O)c1cc(Br)cc2c1N(C(=O)C1CC1)CC2)NCC1CCCO1 (stereo not drawn) | 415 | -0.6% (inactive) | -16.1% (inactive) | 105 | -15.8% (inactive) | 85.8 | -0.314 (inactive) | -1.2e-05 (inactive) | 0.00703 (inactive) | 12.5% (inactive) | -10.9% (inactive) |
| Cc1ccn2cc(CCNC(=O)CC(C)(C)C)nc2c1 | 316 | 6.4% (inactive) | -9.1% (inactive) | 95.6 | -3.4% (inactive) | 104 | -0.307 (inactive) | -5.9e-05 (inactive) | 0.00588 (inactive) | 3.87% (inactive) | 5.08% (inactive) |
| CC1CCc2c(sc(N)c2C(N)=O)C1 (stereo not drawn) | 722 | -4.4% (inactive) | 6.1% (inactive) | 88.3 | 16.5% (inactive) | 98.4 | -0.371 (inactive) | -1.7e-06 (inactive) | 0.00501 (inactive) | 5.07% (inactive) | 6.01% (inactive) |
| CCc1cc(=O)oc2cc(OC(C)=O)cc(OC(C)=O)c12 | 602 | -6% (inactive) | 12.3% (inactive) | 104 | 19.2% (inactive) | 97.5 | -0.0715 (active) | 2.1e-05 (inactive) | 0.00397 (inactive) | 11.6% (inactive) | 14% (inactive) |
| CC(C)c1nnc(NC(=O)c2ccc(N3C(=O)CCC3=O)cc2)s1 | 627 | -8% (inactive) | 13.9% (inactive) | 110 | -36.4% (inactive) | 119 | -0.407 (inactive) | 9.4e-07 (inactive) | 0.00608 (inactive) | 4.17% (inactive) | -7.88% (inactive) |
| CCOC(=O)NC1(NCc2ccccc2)Oc2ccccc2O1 | 606 | -12.3% (inactive) | 9.6% (inactive) | 95 | -140% (inactive) | 129 | -0.509 (inactive) | 9e-05 (inactive) | 0.00513 (inactive) | -5.13% (inactive) | -21.2% (inactive) |
| CCOC(=O)c1[nH]c(C)c(C(=O)NCc2ccccn2)c1C | 664 | -2.8% (inactive) | -6.6% (inactive) | 87.7 | -173% (inactive) | 114 | -0.51 (inactive) | -0.000223 (inactive) | 0.00562 (inactive) | 17.5% (inactive) | 14.1% (inactive) |
| CC(=O)c1cc(F)c(N2CCN(C(=O)Cc3ccccc3)CC2)cc1C | 774 | -3.9% (inactive) | -30.4% (inactive) | 84.3 | -25.8% (inactive) | 110 | -0.493 (inactive) | -6.1e-05 (inactive) | 0.00566 (inactive) | 3.34% (inactive) | 0.856% (inactive) |
| COC(=O)c1ccccc1NC(=O)C1CC(=O)N(c2ccc(F)cc2)C1 (stereo not drawn) | 321 | 6.5% (inactive) | -18.4% (inactive) | 115 | -16.8% (inactive) | 134 | -0.604 (inactive) | -3.1e-05 (inactive) | 0.00375 (inactive) | 14.7% (inactive) | 5.83% (inactive) |
